Test results from PubChem BioAssay (NCI).
This is part of a sample that, as a whole, favours compounds with a hit. Of some 79,000 tested, about 15% had one in any assay. No stated cut-off is given here; in the data, active means growth inhibition above about 70%; inactive means the rest.

Assays:
[1] = NCI Yeast Anticancer Drug Screen. Data for the rad50 strain (AID 155);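 further: 0% = growth of vehicle-only cultures of the same strain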; details: S. cerevisiae rad50 strain growth inhibition; at 50.0 µM; active compounds read high
Procedure, shortened: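 Relative growth inhibition (compound vs vehicle) was measured in yeast with a defined repair-gene alteration.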

[2] = NCI Yeast Anticancer Drug Screen. Data for the mec2-1 strain (AID 157); details: S. cerevisiae mec2-1 strain, at 50.0 µM, active compounds read high
Procedure, shortened: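 Growth inhibition is read against vehicle-treated controls after compound exposure of the mec2-1 yeast strain, which is defective in DNA damage repair or cell cycle control.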

[3] = NCI Yeast Anticancer Drug Screen. Data for the sgs1 mgt1 strain (AID 161);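 further: 0% = growth of cultures given vehicle only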; details: S. cerevisiae sgs1 mgt1 strain, at 50.0 µM, active compounds read high
Procedure, shortened: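 Growth of a repair-deficient yeast mutant was monitored after compound treatment and expressed as inhibition relative to vehicle-treated cultures.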

[4] = NCI Yeast Anticancer Drug Screen. Data for the cln2 rad14 strain (AID 165);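 further: 0% = growth equal to vehicle treated cultures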; details: S. cerevisiae cln2 rad14 strain, at 50.0 µM, active compounds read high
Procedure, shortened: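 Growth inhibition, relative to vehicle-treated controls, is the read-out. The test organism is a yeast strain with defined genetic alterations, cln2 rad14.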

[5] = NCI Yeast Anticancer Drug Screen. Data for the bub3 strain (AID 167); details: S. cerevisiae bub3 mutant strain, at 50.0 µM, active compounds read high
Procedure, shortened: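 Screening used yeast with an engineered genetic alteration affecting cell cycle control. Compound-exposed cultures were compared with vehicle cultures, and reduced growth was taken as inhibition.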

[6] = NCI Yeast Anticancer Drug Screen. Data for the mlh1 rad18 strain (AID 175); details: S. cerevisiae mlh1 rad18 strain growth inhibition; at 50.0 µM; active compounds read high
Procedure, shortened: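 Cells of a genetically altered yeast strain, deficient in DNA damage repair, were treated with compound. Their growth was then compared with that of vehicle-treated cultures to give inhibition.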

Measured: growth inhibition

CC(=O)Nc1ccc(F)c([N+](=O)[O-])c1
inactive: [1] -6.45% | [2] -19.6% | [3] 3.35% | [4] -13.7% | [5] -14.9% | [6] 5.7%

O=C(O)/C=C/C=C/c1ccccc1
inactive: [1] 8.9% | [2] 8.95% | [3] 49.9% | [4] -2.7% | [5] 16.4% | [6] 32.8%

COc1ccc(-n2c(CCCC(=O)O)nc3c2C(=O)c2ccccc2C3=O)cc1
inactive: [1] 20.4% | [2] 23.8% | [3] 25.5% | [4] 17.1% | [5] 25.1% | [6] 33.5%

Oc1ccc2c(c1)c1ccccc1c1ncccc21
inactive: [1] 46% | [2] 3.4% | [3] 43.6% | [4] 3.7% | [5] 9.35% | [6] 49%

O=C(O)c1ccc2c3ccc(C(=O)O)c4c(C(=O)O)ccc(c5ccc(C(=O)O)c1c25)c43
inactive: [1] -21.1% | [2] -33.5% | [3] -17.5% | [4] -0.25% | [5] -19.6% | [6] -19.1%

OC(c1ccccc1)(c1ccccc1)c1ccccc1CNc1ccccc1
inactive: [1] 45.5% | [2] 30.4% | [3] 26.2% | [4] 8% | [5] 19.8% | [6] 49.8%

COc1ccc(N(N=Nc2ccccc2)C(C)=O)cc1
inactive: [1] -2.05% | [2] 2% | [3] 30.9% | [4] -4.75% | [5] -16.7% | [6] 11.9%

O=NC1CCCCC1Cl (configuration not stated)
inactive: [1] 3% | [2] -4.15% | [3] 4.6% | [4] -4.45% | [5] 7.05% | [6] 2.55%

CCC(c1ccc(OCc2ccccc2)cc1)c1cc2c(cc1OCCO)OCO2 (configuration not stated)
inactive: [1] 23.7% | [2] 57% | [3] -3% | [4] 0.9% | [5] 39.7% | [6] 57%

CCOCCC(=O)O
inactive: [1] 26.1% | [2] 6.3% | [3] -7% | [4] -5.3% | [5] 18.1% | [6] 6.15%

OCCS
inactive: [1] -7.35% | [2] 5.25% | [3] -8.4% | [4] -21.8% | [5] -3.45% | [6] -4.25%

COc1nc(NC2OC(CO)C(O)C(O)C2O)c(C(C)=O)c(=O)n1C (configuration not stated)
inactive: [1] 12.2% | [2] 2.25% | [3] 24.1% | [4] 15.2% | [5] -6.25% | [6] 12.5%

CCCCCCCCCCN(CCCCCCCCCC)C(C)C(O)c1ccc2cc(Br)c3ccccc3c2c1 (configuration not stated)
inactive: [1] -12.4% | [2] -13.2% | [3] -15.8% | [4] -16.9% | [5] -12.5% | [6] -14.3%

CC1=C(Br)C(=O)C(C(C)C)=CC1=O
inactive: [1] -38.2% | [2] -20.6% | [3] -6.75% | [4] -4.9% | [5] 3.5% | [6] 0.9%

O=[N+]([O-])c1ccc(Oc2ccc3ccccc3c2)c([N+](=O)[O-])c1
inactive: [1] -1.4% | [2] -17.9% | [3] 1.8% | [4] -56.5% | [5] -9.75% | [6] -14.3%

O=[N+]([O-])c1ccc(N2CCCC2)cc1
inactive: [1] 14.2% | [2] -8.05% | [3] -6.9% | [4] 0.8% | [5] 13.8% | [6] -16.7%

O=C(Nc1ccccc1)OCC(CN1CCCCC1)OC(=O)Nc1ccccc1 (configuration not stated)
inactive: [1] -35.7% | [2] -38% | [3] -13.8% | [4] 5.55% | [5] -23.8% | [6] -37.1%

O=C(c1ccc(Cl)cc1)C(C(c1ccccc1[N+](=O)[O-])N1CCCCC1)N1CCCCC1 (configuration not stated)
inactive: [1] -15.1% | [2] -0.3% | [3] -10.4% | [4] -30.8% | [5] -23.6% | [6] 2.15%

COc1ccccc1N/N=c1\c2nc3ccccc3nc1n(-c1ccccc1C)c(=S)n2-c1ccccn1
inactive: [1] 3.4% | [2] 5.1% | [3] 16.3% | [4] -0.75% | [5] 0.9% | [6] 8.85%

CC(C)OC(=O)c1ccc(=O)oc1
inactive: [1] 7.4% | [2] -5.85% | [3] -2.4% | [4] -8.75% | [5] -18.4% | [6] -5.15%

NNC(=O)Nc1ccccc1
inactive: [1] 3.8% | [2] 5.55% | [3] -0.5% | [4] -13.6% | [5] -2.4% | [6] -3.15%

COc1cc(CCNC(=O)CC(C)C)ccc1OCc1ccccc1
inactive: [1] -14.9% | [2] -27% | [3] 1.35% | [4] -30.5% | [5] -11.9% | [6] -15.9%

C#CC(C)(C)CC
inactive: [1] 21.4% | [2] -16.4% | [3] 8.35% | [4] 19.8% | [5] -8.1% | [6] 17.4%

O=C1Cc2ccccc2C(=O)N1
inactive: [1] 23% | [2] 22.3% | [3] 27.3% | [4] 7.4% | [5] 4.8% | [6] 16.4%

CC(=O)NC1(C)C(C)C2CC1C(C)C2(C)C (configuration not stated)
inactive: [1] 13.2% | [2] -13.8% | [3] -44% | [4] -0.55% | [5] -30.6% | [6] -34.6%

Cc1ccc(C(C)C)cc1NC(=O)c1cccc([N+](=O)[O-])c1
inactive: [1] -8.4% | [2] 6.9% | [3] 18.9% | [4] -7.1% | [5] 18.9% | [6] 8%

CCCSc1cc(Cl)c(C)cc1S(=O)(=O)n1cc[nH]c1=O
inactive: [1] 11.9% | [2] 7.3% | [3] 9.15% | [4] 5.75% | [5] 13.3% | [6] 35.7%

CCC#CCN(CCC)CCC
inactive: [1] -8.55% | [2] 7.1% | [3] -10.7% | [4] -41.1% | [5] -17.9% | [6] -18.9%

COc1ccc2c(c1)CCc1c(C(C)=O)c3ccccc3n1C2
inactive: [1] 19.8% | [2] -13.3% | [3] 46.4% | [4] 15.2% | [5] 47.1% | [6] 2.15%

CC(=O)c1cccc(OCC(O)CN2CCN(c3ccc(C)cc3)CC2)c1 (configuration not stated)
inactive: [1] -12.3% | [2] 3.95% | [3] 4.1% | [4] -8.9% | [5] 3.15% | [6] -2.25%

C=C1C(=O)O[C@@H]2[C@H]1CC[C@H](C)[C@@H]1CCC(=O)[C@@]21C
inactive: [1] 10% | [2] -0.5% | [3] 3.35% | [4] 13.8% | [5] 12.8% | [6] 14.2%

O=C(O)c1c2c(nc3ccccc13)Cc1ccccc1-2
inactive: [1] 1% | [2] -0.75% | [3] 10.1% | [4] -0.2% | [5] 17.3% | [6] -39.8%

O=C(Nc1ccccc1Cl)c1ccc(Cl)cc1
inactive: [1] 4.75% | [2] 14.9% | [3] 8.05% | [4] -16.2% | [5] 29.1% | [6] -4.75%

O=NNc1ccc(Oc2ccccc2)cn1
inactive: [1] 15.4% | [2] -13.5% | [3] -7.9% | [4] -9% | [5] -19.8% | [6] -1.85%

CCCCCCCCCCCCCCCCOc1ccc(-c2cc(=O)n(C)n2C)cc1
inactive: [1] 6% | [2] -18.6% | [3] -19.1% | [4] -8.45% | [5] -2.9% | [6] -4.05%

O=C1CC2(CCCC2)C(=O)N1c1cccc([N+](=O)[O-])c1
inactive: [1] 10.8% | [2] 5% | [3] 17.4% | [4] 11% | [5] 11.7% | [6] -4.85%

CC(=O)Nc1cccc(Oc2ccc(Cl)cc2[N+](=O)[O-])c1
inactive: [1] 13% | [2] -6.6% | [3] -2.75% | [4] -5.2% | [5] 2.35% | [6] 7.95%

Cn1cnc2c1S(=O)(=O)NCN2
inactive: [1] 10.7% | [2] 3.15% | [3] -8.6% | [4] -3.2% | [5] 19.9% | [6] 6.7%

CC(C)N(CC(=O)O)CC(=O)O
inactive: [1] -0.95% | [2] -13.4% | [3] -21.1% | [4] -5% | [5] -22.9% | [6] -16.4%

Cc1ccc(C(C#N)c2ccc(N)cc2)cc1 (configuration not stated)
inactive: [1] 21.9% | [2] -21.3% | [3] 29.9% | [4] 17.1% | [5] 20.2% | [6] 32.5%

C[C@]12CCC(=O)C=C1CC[C@@H]1C2CC[C@]2(C)Nc3[nH]ncc3CC12 (some centres not stated)
inactive: [1] -22.2% | [2] 9.6% | [3] 37.4% | [4] 33.6% | [5] 11.8% | [6] 27.1%

Cc1cccc(/C=C/c2csnn2)n1
inactive: [1] -25.1% | [2] -6.75% | [3] -8.4% | [4] 14.6% | [5] -6.05% | [6] -15.2%
